Measured values taken from the OligoGym collection.

target: RNF167; experiment: pooled miR-30 sensor sort-seq; sequence = guide strand; conditions: shRNA
Note: reference of the scale not given here.

Sequence	sensor-assay potency score (higher = more potent)
TCACATTGTGTACTACAGCGGC	-0.461
TTCCTCTTGGTCTTCGTCCCCA	-0.474
TTTGGTAAGTCGATTCCGCTGG	0.435
TTGGTAAGTCGATTCCGCTGGA	0.395
TTCCTCACTATTCCACACCATG	-1.35
TACTCGGAGCTTCTCTCCCCAA	-1.19
ATGTGTAGGAATCTGTTTCAGT	-0.804
TTCCGGGTCTGAGTGAGCCAGG	-1.12
TTGTGTACTACAGCGGCACCAT	-0.0886
TACAACGAGCTATCATTACTGC	-0.205
AAGACTGACCCATTGACCGGGG	-0.25

target: RNF170; experiment: as above; conditions: shRNA

Sequence	sensor-assay potency score (higher = more potent)
TAAGATAGAAAAAAGCTCCCAT	0.565
TTATCATATAGGTACCTGCTGA	-0.705
TATAACTGAATCATCATCCAGT	0.606
ATGCAATCTCAGAACATCCTGA	-0.378
TAATTAATCTAAGTAATTCTGG	-0.536
TATATTATCATATAGGTACCTG	-0.52
TTAATCTAAGTAATTCTGGGGA	0.33
TAGATCCATAATTCTCTCCATA	-0.793
TTCCAGACAACATAGAATCAAG	-0.928
TACATTAGCTCAGATATCCTAG	0.22
ATTCTCTCCATAATAGATCTGG	-0.226
TAATATTAGAACTTCAAACATG	-0.991

target: RNF19A; experiment: as above; conditions: shRNA

Sequence	sensor-assay potency score (higher = more potent)
TTTGTGCTTTGAAACATCCTTG	0.0546
TTTTGTAATACTTATAACCTAA	-0.606
TAACATAATAGGAACACCGATA	-0.784
TTATATAAGCAGCACATCGTGG	-0.73
TACAGTGGTAGCAAAACTCTGT	0.121
TATATTTAGAGATAAAACCTAT	-0.374
ATTTCTTTCATACACAACCAAC	-1.69
TCTGCTTGTACTTCCAACCTGT	0.605
TTTGTTGTTCTAACAACTGTGC	-0.162
TACATCTGCTTGTACTTCCAAC	-0.763
TTGGGTTGTGTCTTGCTTCTGC	0.712
TTGTCGAGCAGCATCACAGGTC	0.0826

target: RNF219; experiment: as above; conditions: shRNA

Sequence	sensor-assay potency score (higher = more potent)
TTCACTTGAATTTTTTAGCTGT	0.783
TTGATCTGTGACTCCAAGCTGA	0.034
TCTGTTATCAACTTCAGCCTTC	0.456
TTAGCTTATCCACATCATCTTT	-0.899
TACTTGTATCTGTCACATCTAA	-0.451
